Measured values taken from PubChem BioAssay AID1159580 (chemical genetic matrix, 2015).
“And” between values parts separate entries of the source, which are not always exact repeats. Equal values may be shown once. The whole screen tested about 5,500 compounds, of which about 2,000 (36%) were called active. Inconclusive results (about 18%) are left out. Rule as the data show it: active = normalized growth mostly below about 0.91 (no sharp cut-off); inconclusive = no clear call, values can overlap the other calls; inactive = mostly above about 0.92. The list shows a part of the results.

Experiment: chemical genetic growth profiling, strain panel (AID 1159580);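 also: tested at 20 µM; growth read once vehicle control cultures reached saturation at 30 °C; 1 = growth at the plate median or of vehicle wells; lower values mean less growth of the strain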
Details: S. cerevisiae deletion strains, growth OD

Measured: normalized growth

CNC1(C)C2CCC(C2)C1(C)C (stereo unspecified)
inactive: locus YAL013W, strain DEP1, hits give low values 0.982 | locus YAL021C, strain ccr4, hits give low values 0.97 | locus YAL026C, strain drs2, hits give low values 1 | locus YAL030W, strain snc1, hits give low values 1 | locus YAL040C, strain CLN3, hits give low values 1 | locus YBL061C, strain skt5, hits give low values 0.998 | locus YBR009C, strain hhf1, hits give low values 0.993 | locus YBR021W, strain FUR4, hits give low values 1.03 | locus YBR023C, strain chs3, hits give low values 0.981 | locus YBR171W, strain sec66, hits give low values 0.986 | locus YBR229C, strain ROT2, hits give low values 0.961 | locus YBR231C, strain swc5, hits give low values 0.982 | locus YBR279W, strain paf1, hits give low values 0.986 | locus YCL011C, strain gbp2, hits give low values 0.996 | locus YCL016C, strain dcc1, hits give low values 0.977 | locus YCL029C, strain bik1, hits give low values 0.991 | locus YCL061C, strain MRC1 (second series), hits give low values 0.999 | locus YCL061C, strain MRC1, hits give low values 0.989 | locus YCL069W, strain vba3, hits give low values 0.997 | locus YCR088W, strain abp1, hits give low values 0.994 | locus YDL005C, strain med2, hits give low values 0.992 | locus YDL035C, strain GPR1, hits give low values 0.993 | locus YDL040C, strain nat1, hits give low values 0.997 | locus YDL074C, strain BRE1, hits give low values 0.957 | locus YDL101C, strain DUN1, hits give low values 0.969 | locus YDL134C, strain PPH21, hits give low values 0.989 | locus YDL185W, strain tfp1, hits give low values 0.968 | locus YDL192W, strain arf1, hits give low values 0.996 | locus YDR001C, strain nth1, hits give low values 0.996 | locus YDR069C, strain doa4, hits give low values 1.02 | locus YDR101C, strain arx1, hits give low values 1.01 | locus YDR137W, strain rgp1, hits give low values 0.987 | locus YDR150W, strain NUM1, hits give low values 0.977 | locus YDR159W, strain sac3, hits give low values 0.994 | locus YDR162C, strain NBP2, hits give low values 0.913 | locus YDR195W, strain ref2 1 | locus YDR297W, strain sur2, hits give low values 0.993 | locus YDR318W, strain mcm21, hits give low values 1.03 | locus YDR334W, strain swr1, hits give low values 1 | locus YDR335W, strain msn5, hits give low values 0.999 | locus YDR363W, strain ESC2, hits give low values 0.993 | locus YDR388W, hits give low values 1.01 | locus YDR392W, strain spt3, hits give low values 0.93 | locus YDR502C, strain sam2, hits give low values 0.984 | locus YEL003W, strain gim4, hits give low values 1 | locus YEL037C, strain rad23, hits give low values 0.995 | locus YEL061C, strain CIN8 (second series), hits give low values 1 | locus YEL061C, strain CIN8, hits give low values 0.982 | locus YER002W, strain NOP16, hits give low values 1 | locus YER015W, strain faa2, hits give low values 1 | locus YER016W, strain bim1, hits give low values 0.997 | locus YER110C, hits give low values 0.993 | locus YER111C, strain swi4, hits give low values 1 | locus YER155C, strain BEM2 (second series), hits give low values 0.995 | locus YER155C, strain BEM2, hits give low values 0.987 | locus YER167W, strain BCK2, hits give low values 1 | locus YFR010W, strain ubp6, hits give low values 0.993 | locus YGL078C, strain dbp3, hits give low values 0.992 | locus YGL086W, strain mad1, hits give low values 1.01 | locus YGL167C, strain pmr1, hits give low values 0.993 | locus YGL173C, strain kem1, hits give low values 0.995 | locus YGL227W, strain vid30, hits give low values 0.987 | locus YGL240W, strain doc1, hits give low values 0.985 | locus YGL248W, strain PDE1, hits give low values 0.982 | locus YGL253W, strain hxk2, hits give low values 1 | locus YGR078C, strain PAC10, hits give low values 0.978 | locus YGR135W, strain pre9, hits give low values 0.96 | locus YGR229C, strain SMI1, hits give low values 0.987 | locus YGR252W, strain gcn5, hits give low values 1.08 | locus YHR013C, strain ard1, hits give low values 0.982 | locus YHR027C, strain rpn1, hits give low values 0.999 | locus YHR030C, strain SLT2, hits give low values 0.996 and 0.974 | locus YHR079C, strain IRE1 (second series), hits give low values 0.998 | locus YHR079C, strain IRE1, hits give low values 0.941 | locus YHR094C, strain hxt1, hits give low values 0.999 | locus YHR129C, strain ARP1, hits give low values 0.99 | locus YHR142W, strain chs7, hits give low values 0.974 | locus YHR200W, strain rpn10, hits give low values 1 | locus YIL066C, strain RNR3, hits give low values 0.989 | locus YIL073C, strain SPO22, hits give low values 1.04 | locus YIL125W, strain kgd1, hits give low values 0.989 | locus YIR030C, strain dcg1, hits give low values 0.991 | locus YJL092W, strain hpr5, hits give low values 0.991 | locus YJL095W, strain BCK1 (second series), hits give low values 0.996 | locus YJL095W, strain BCK1, hits give low values 0.996 and 0.958 | locus YJL115W, strain asf1, hits give low values 0.993 | locus YJL129C, strain trk1, hits give low values 0.976 | locus YJL134W, strain LCB3, hits give low values 0.988 | locus YJL154C, strain vps35, hits give low values 0.994 | locus YJL164C, strain tpk1, hits give low values 0.985 | locus YJL166W, strain qcr8, hits give low values 0.991 | locus YJL168C, strain set2, hits give low values 0.993 | locus YJL187C, strain SWE1 (second series), hits give low values 0.967 | locus YJL187C, strain SWE1, hits give low values 0.995 | locus YJR043C, strain POL32, hits give low values 1.02 | locus YJR066W, strain TOR1, hits give low values 0.981
